# The list is not random: actives were taken first. Their share in the collection is about 6%.
# D1 ag: Allosteric Agonists of the Human D1 Dopamine Receptor: qHTS | hit rate 1% among 360,000 | activation, % at 2 µM | HEK293 T-REx D1 cells, calcium flux, agonist mode | D(1A) dopamine receptor (Homo sapiens), P21728 | AID 504660, 2011; in the data active = activation above about 30%; note: 0% is about no effect
#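 Inducible HEK293 T-REx D1 cells, force-coupled to calcium signalling, were plated at 4000 cells/well with tetracycline and held overnight at 30 C. After no-wash calcium dye loading, compound-evoked calcium rise over 180 s flagged agonists.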
# D3 antag: qHTS of D3 Dopamine Receptor Antagonist: qHTS. hit rate 2.5% among 360,000. D(3) dopamine receptor (Homo sapiens), P35462. AID 652054, 2013. D3R cells, DiscoveRx beta-arrestin luminescence, antagonist mode; stronger effect = lower value. max response, negative = inhibition, %; in the data active = max response below about -50%; inconclusive = no clear call, values can overlap the other calls; note: % is set by controls: 0 for no effect and ±100 for the full control effect
# Target sequence (P35462 whole entry, looked up): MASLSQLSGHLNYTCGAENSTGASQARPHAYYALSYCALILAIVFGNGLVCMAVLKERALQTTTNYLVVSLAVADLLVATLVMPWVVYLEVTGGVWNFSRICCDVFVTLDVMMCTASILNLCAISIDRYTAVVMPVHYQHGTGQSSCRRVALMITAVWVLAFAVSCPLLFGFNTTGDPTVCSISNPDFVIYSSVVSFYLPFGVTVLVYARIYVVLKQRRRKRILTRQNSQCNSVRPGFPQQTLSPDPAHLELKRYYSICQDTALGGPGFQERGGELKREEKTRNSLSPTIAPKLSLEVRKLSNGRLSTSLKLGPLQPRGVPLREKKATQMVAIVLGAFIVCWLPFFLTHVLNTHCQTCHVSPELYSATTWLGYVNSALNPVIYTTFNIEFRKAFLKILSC
#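 Cells plated overnight at 1500 cells/well, then exposed to library compounds with dopamine controls for 90 minutes at 37 degrees C. DiscoveRx reagent added for 30–60 minutes at room temperature; luminescence read, quantitative HTS format.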
# D3 ag: qHTS of D3 Dopamine Receptor Agonist: qHTS; D(3) dopamine receptor (Homo sapiens), P35462; D3R DiscoveRx beta-arrestin cells, luminescence, 90 min; max activation, %; hit rate 0.58% among 410,000; AID 652048, 2013; in the data active = max activation above about 30%; note: 0% is about no effect
#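 Agonist mode: compounds and dopamine controls were applied to plated cells for 90 min at 37 degrees C after an overnight attachment at 1500 cells/well. Luminescent read-out followed 30 - 60 minutes at room temperature with DiscoveRx detection reagent.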
# D1 antagonist: Antagonist of Human D 1 Dopamine Receptor: qHTS. D(1A) dopamine receptor (Homo sapiens), P21728. activity change, negative = inhibition, % at 10 µM. HEK293 TREx D1 cells, calcium flux, dopamine EC80; stronger effect = lower value. hit rate 3.2% among 360,000; in the data active = activity change below about -30%; note: % is set by controls: 0 for no effect and ±100 for the full control effect
#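 Calcium flux readout: force-coupled, inducible Hek293 Trex D1 line, cells induced overnight at 30 C with tetracycline, dye-loaded 30–90 min at RT. Antagonism scored against EC80 dopamine challenge given 180 s after compound.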
# D1 PAM: Potentiators of Human D1 Dopamine Receptor: qHTS; D(1A) dopamine receptor (Homo sapiens), P21728; HEK293 TREx D1 cells, calcium flux, dopamine EC20 potentiation; potentiation, % at 10 µM; hit rate 0.036% among 360,000; AID 504651, 2011; in the data active = potentiation above about 30%; note: 0% is about no effect
# An asterisk follows results filed as active; ? = inconclusive; nt = no result shown; ! = not confirmed by another sample.
SMILES,D1 ag,D3 antag,D3 ag,D1 antagonist,D1 PAM
CC#CCC(C)[C@H](O)/C=C/[C@@H]1[C@H]2c3cccc(CCCC(=O)O)c3O[C@H]2C[C@H]1O (some centres undefined),nt,nt,14.9,nt,nt
CO[C@@H]1[C@H](OC(=O)/C=C/C=C/C=C/C=C/C(=O)O)CC[C@]2(CO2)[C@H]1[C@@]1(C)O[C@@H]1CC=C(C)C,nt,nt,-15.4,nt,nt
CN(NC(=O)Nc1ccc(Cl)cc1)c1c(Cl)c(Cl)nn1C,10.2,1.3,11.4,-40.5*,-2.7
N#Cc1cccc(NC(=O)Nc2cccs2)c1,42.0*,24.8,-4.9,-53.3*,-9.9
C=C1C(=O)[C@]23C[C@H]1CCC2[C@@]1(C)C(C[C@@H]3O)[C@](C)(C(=O)OC)CC[C@@H]1OC(C)=O (some centres undefined),nt,-132.5*,-26.9,nt,nt
CN(CC(=O)Nc1ccccc1Cl)C(=O)Cn1cc(C(F)(F)F)cc(Cl)c1=O,5.4,-4.3,-9.6,-8.1,-3.6
NC(=O)C1CCN(C(=O)CSc2nc3ccccc3[nH]2)CC1,1.8,14.5,5.4,-5.9,1.1
Cc1ccc2occ(/C=N/NC(=O)c3ccc(Cl)cc3)c(=O)c2c1,1.9,-6.1,-4.7,-9.5,2.0
Cc1ccc(N2C(=O)N(CC(=O)C(C)(C)C)c3ccccc3S2(=O)=O)cc1C,4.2,nt,-1.9,0.2,-4.1
Cc1ccc(S(=O)(=O)N2CCC(C(=O)N[C@@H](Cc3ccccc3)C(=O)O)CC2)cc1,0.9,-8.7,37.1*,12.3,1.9
CCN(CC)c1nn2c(=O)c(C(=O)NCc3cccc(C)c3)cnc2s1,-0.6,nt,5.8,-6.9,-4.7
CC1CN(C(=O)CCN2C(=O)c3ccccc3C2=O)CC(C)O1 (centres undefined),2.3,22.9,3.0,-31.7*,-8.6
COC(=O)c1ccc(OCC2c3cc(OC)c(OC)cc3CCN2C(=O)c2ccccc2F)cc1 (centres undefined),3.6,nt,6.5,6.6,0.9
N=C1N(c2ccccc2)C(=S)C(=Nc2ccccc2)N1c1ccccc1,nt,-61.3*,-10.6,nt,nt
Cc1ccc2cc(NC(=O)C3(C)CCN(C)C3)ccc2n1 (centres undefined),nt,0.0,8.3,nt,nt
CCCCCCSc1cc(-c2nc3ccc(Cl)cn3c2NCCCC)ccc1OC,0.7,50.5,26.1,0.1,-3.9
COc1cc(OC)cc(-n2c(=O)[nH]c3cc(C(=O)NCCc4ccc(C)cc4)ccc3c2=O)c1,5.0,nt,1.0,4.7,1.5
COc1ccc(NC(=O)C2(c3cccs3)CCOCC2)cc1Cl,0.8,nt,-5.8,nt,-3.2
COC(=O)c1cc(NC(=O)c2cccc(Cl)c2)c(=O)oc1/C=C/Nc1cc(C)cc(C)c1,102.2*,nt,nt,-34.1*,1.9
Cc1nn(C)cc1/C=N/NC(=O)c1ccco1,3.5,3.9,-2.0,-11.7,1.1
O=[N+]([O-])c1ccc(NN=C(Oc2ccccc2)c2ccc([N+](=O)[O-])cc2)cc1,nt,-5.4,-3.9,nt,nt
CC(=O)N1CCc2cc(CNC(=O)Nc3ccccc3C(F)(F)F)ccc21,-0.6,nt,-15.6,-9.7,0.3
CCCCc1nn2c(=O)cc(COC(=O)c3ccc(NC(=O)C4CCCCC4)cc3)nc2s1,-0.6,nt,1.3,4.7,0.7
O=C(CCN1CCN2CCCC2C1)N1c2ccccc2Sc2ccc(Cl)cc21 (centres undefined),10.8,-53.8*,-16.1,-16.3,-7.7
Cc1ccc(OCc2nc(-c3ccc(C(=O)NCCc4ccc(Cl)cc4)cc3)oc2C)cc1,1.1,nt,-5.1,-3.4,-3.4
SMILES,D1 ag,D3 antag,D3 ag,D1 antagonist,D1 PAM
O=S(=O)(c1ccc(F)cc1)N1CCN(c2nc(-c3cccs3)nc3cc(Cl)ccc23)CC1,1.9,nt,nt,-10.1,-3.9
COC(=O)CC(=O)CSc1nc2cc(C(=O)NCC(C)C)ccc2c(=O)n1CCc1ccccc1,2.4,nt,6.6,-13.8,-4.6
Cc1cccc(NC(=O)c2cc(S(=O)(=O)N3CCc4ccccc43)ccc2F)c1C,-2.2,nt,7.3,23.5,-0.7
COc1cc(OC)c2c(-c3ccccc3)cc(=O)oc2c1C(CC(=O)N1CCCC1)c1ccc2c(c1)OCO2 (centres undefined),11.7,?,-32.3,-35.8*,-8.0
CCC(=O)Nc1cccc2cccnc12,0.9,10.8,4.2,0.6,-5.0
Cc1noc(/C=C/c2ccco2)c1S(=O)(=O)N1CCC(C(=O)Nc2ccc(F)c(Cl)c2)CC1,9.9,nt,2.0,-47.9*,4.3
COc1ccc(-c2noc(-c3ccc(NCCc4ccccc4)c([N+](=O)[O-])c3)n2)cc1OC,9.2,nt,4.4,-0.7,1.2
COC(=O)c1ccc(C(=O)OC)c(NC(=O)CSCc2ccc(Br)cc2)c1,33.0*,1.1,-1.9,-42.3*,-2.8
COc1ccc(CN2C(=O)C(Cc3ccccc3)Nc3ncnc(N4CCN(c5ccccc5)CC4)c32)cc1 (centres undefined),6.1,-111.2*,-47.3,-9.8,-5.2
Cc1nnc(SCc2cc(=O)n3cccc(C)c3n2)s1,-0.5,nt,-22.0,-47.0*,2.2
CCCc1cc(N2CCN(c3ccccc3F)CC2)n2cnnc2n1,2.9,nt,5.5,-4.1,-0.8
CCCn1c(=O)c(C(=O)NNC(=O)c2ccc(Cl)cc2Cl)c(O)c2ccccc21,41.2*,0.5,0.9,-12.9,-6.0
CCCN(CCC)C(=O)Cn1nnc2sc(-c3ccccc3)cc2c1=O,-1.0,nt,1.0,1.7,2.0
CCCn1c(O)c(N=NC(=O)CNC(=O)/C=C/c2ccc(OC)cc2)c2ccccc21,-0.7,-50.0*,-18.1,-22.1,4.7
Cc1ccccc1OCC(=O)Nc1ccc(S(=O)(=O)N(Cc2ccccc2)c2ccccc2)cc1,4.5,nt,-10.4,-50.5*,0.9
CCCn1c(=O)c(C(=O)Nc2ccccc2C(=O)OCC)c(O)c2ccccc21,0.2,27.8,37.0*,-0.5,0.5
Cc1ccc(Sc2c([N+](=O)[O-])c(=O)n(C)c3ccccc23)cc1,-1.0,-71.5*,-27.5,11.9,-7.8
Cc1ccc(-c2nn(C)c(=O)c3ccccc23)cc1CO,-1.9,-50.3*,-2.4,-6.8,-0.7
Cc1ccccc1C(=O)Nc1ccc(C(=O)N/N=C/c2ccncc2)cc1,0.6,?,-4.3,-10.1,-1.8
O=C1Nc2ccc(F)cc2C12Nc1ccccc1-c1nnc(SCc3ccccc3F)nc1O2 (centres undefined),1.9,-51.2*,-28.3,-18.8,-3.3
COc1ccccc1CNC(=O)CSc1nc(=O)[nH]c2c1CCCC2,-0.8,nt,1.0,nt,0.2
CCc1ccc2[nH]c(=O)c(CN(Cc3ccccc3)Cc3nnnn3Cc3ccco3)cc2c1,5.1,28.9,8.8,7.2,3.5
COCCCNC(=O)CNC(=S)N(Cc1ccccc1F)C1CCCCC1,2.2,3.7,2.3,9.4,-1.0
Cc1oc(-c2ccc(C(=O)NCCc3ccc(Cl)cc3)cc2)nc1CSc1ccccc1,31.9*,nt,7.7,-0.1,0.7
COc1ccccc1/C=C/CN1CCC(Oc2ccc(C(=O)N3CCCC3)cc2)CC1,2.8,-68.2*,-12.6,-19.8,-3.6

# Screening results as filed in PubChem BioAssay.
